High-throughput results (PubChem)
697 NFkB inh: lowers PMA/ionomycin-induced NF-kB signal in 697 B cells | inhibition, % at 4 µM | 0.33% of 330,000 active | 697 B-cell NF-kB luciferase reporter, 16 h; in the data active means inhibition above about 35%
Gli-Sufu antag: blocks Gli-Sufu signaling in a luciferase reporter; Sufu-KO-LIGHT fibroblasts, Gli luciferase reporter luminescence; inhibition, % at 5 µM; 0.74% of 340,000 active;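 active means inhibition above about 55%, limit read from the data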;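 further: 0% = DMSO-treated cells and 100% = wells with medium but no cells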
Mdm2-MdmX inh: human Mdm2/MdmX binding inhibition. O15151+Q00987. SaOS-2 split-luciferase Mdm2/MdmX complementation, luminescence. inhibition, % at 8 µM. 3% of 330,000 active;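 active means inhibition of at least 50% at 8 µM in the primary screen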
Target sequence (O15151 whole entry, looked up): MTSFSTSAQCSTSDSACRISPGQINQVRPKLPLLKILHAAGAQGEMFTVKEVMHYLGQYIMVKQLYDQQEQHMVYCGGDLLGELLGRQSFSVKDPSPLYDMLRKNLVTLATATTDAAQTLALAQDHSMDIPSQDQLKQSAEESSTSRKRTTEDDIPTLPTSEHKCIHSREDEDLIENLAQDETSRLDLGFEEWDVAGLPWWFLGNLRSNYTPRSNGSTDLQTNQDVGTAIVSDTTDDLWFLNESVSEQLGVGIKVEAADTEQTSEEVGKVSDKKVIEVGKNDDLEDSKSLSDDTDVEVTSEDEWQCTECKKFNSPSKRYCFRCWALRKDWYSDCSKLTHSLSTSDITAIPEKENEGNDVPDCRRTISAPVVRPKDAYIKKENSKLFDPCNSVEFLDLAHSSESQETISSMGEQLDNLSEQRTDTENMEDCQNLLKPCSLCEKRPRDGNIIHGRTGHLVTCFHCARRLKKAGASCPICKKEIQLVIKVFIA
Target sequence (Q00987 whole entry, looked up): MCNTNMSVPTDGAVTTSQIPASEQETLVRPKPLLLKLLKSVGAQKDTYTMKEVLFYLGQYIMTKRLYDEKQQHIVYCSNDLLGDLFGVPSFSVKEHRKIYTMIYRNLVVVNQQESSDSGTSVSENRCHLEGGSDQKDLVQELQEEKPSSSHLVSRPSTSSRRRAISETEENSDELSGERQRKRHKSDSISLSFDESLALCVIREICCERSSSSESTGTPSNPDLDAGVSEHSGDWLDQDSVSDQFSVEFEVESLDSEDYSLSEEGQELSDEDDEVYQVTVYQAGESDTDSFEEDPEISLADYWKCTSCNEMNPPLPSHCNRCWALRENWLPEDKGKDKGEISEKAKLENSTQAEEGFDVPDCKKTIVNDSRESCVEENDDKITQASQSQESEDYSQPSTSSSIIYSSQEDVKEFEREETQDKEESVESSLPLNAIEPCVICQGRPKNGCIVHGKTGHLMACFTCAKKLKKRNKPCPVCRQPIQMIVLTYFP
Beta apoptosis: blocks beta cell apoptosis | INS-1E cytokine-induced death, ATP luminescence, 48 h; percent of positive-control rescue, neutral wells zero | protection from apoptosis, % (concentration not given with the values) | 0.8% of 300,000 active | AID 435005;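 active means Every replicate reaches about 75%, or at least half do and their mean reaches it too, limit read from the data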;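 further: 0% = cytokine-treated negative control wells and 100% = positive control rescue; higher means more ATP so stronger rescue from cytokine killing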
Jurkat NFkB inh: lowers PMA/ionomycin-induced NF-kB signal in Jurkat cells; PMA/ionomycin-induced NF-kB luciferase reporter, luminescence; inhibition, % at 4 µM; 0.53% of 330,000 active; AID 435003; in the data active means inhibition above about 50%
Mdm2-MdmX conf: confirmation of human Mdm2/MdmX interaction inhibitors; AID 489028; 55% of 10,000 active; inhibition, % at 8 µM; shares compounds with Mdm2-MdmX inh; Mdm2-MdmX binding, luminescent assay; in the data active means inhibition above about 40%
FLuc counter: counter-screen for Mdm2/MdmX inhibitors: full-length luciferase; shares compounds with Mdm2-MdmX inh; SaOS-2 full-length luciferase counterscreen, luminescence; inhibition, % at 8 µM; 77% of 6,200 active; AID 504607;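 active means mean inhibition at 8 µM reaching about 37%, which flags the compound as non-specific, limit read from the data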;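 further: p53-null SaOS-2 cells with luciferase driven by a doxycycline-inducible promoter; compound on cells about two nights before reading with doxycycline added after day one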
Active calls of the source: *; . = no result given. Only some compounds are listed: those with a hit (about 4% of all), similar ones and a draw of the others.

SMILES | 697 NFkB inh | Gli-Sufu antag | Mdm2-MdmX inh | Beta apoptosis | Jurkat NFkB inh | Mdm2-MdmX conf | FLuc counter
CCCOc1cccc(-c2cc(C(=O)N/N=C/c3ccccn3)c3ccccc3n2)c1 | -21 | 36 | 33 | 24 | 22 | . | .
O=C(c1c(F)c(F)c(F)c(F)c1F)N1CCN(c2cccc(C(F)(F)F)c2)CC1 | 9 | 3 | 58* | 8 | -9 | 16 | .
Nc1nc(/C=C/c2cccnc2)nc(-c2ccccc2O)n1 | 19 | 10 | 76* | 4 | 8 | 73* | 64*
CCN(CC)CCn1c(SCC(=O)NCc2ccccc2)nc2c(sc3ccccc32)c1=O | -14 | 16 | 75* | -4 | -12 | 28 | .
COc1cccc(NC(=O)c2cc(-c3ccncc3)nc3c(C)cc(C)cc23)c1 | -15 | -1 | 22 | 6 | 4 | . | .
O=c1c2ccccc2nc(N/N=C/c2c(O)ccc3ccccc23)n1O | -190 | 33 | 71* | 98* | 1 | 68* | 36
N#Cc1ccc(NC(=O)Cn2cnc(S(=O)(=O)N3CCc4ccccc43)c2)cc1 | 4 | 9 | 27 | -3 | 15 | . | .
CC(C)Cc1nc(C(N)=O)c2[nH]c(=O)n(-c3ccc(F)cc3)c2n1 | 0 | 16 | -6 | -1 | -3 | . | .
CCOC(=O)Cc1csc(/N=C/c2c(O)n(-c3ccc(C)c(C)c3)c(=O)c3ccccc23)n1 | 13 | 14 | 73* | 70 | 21 | 16 | .
COc1cccc(CN2CCN(Cc3cccc(Oc4ccccc4)c3)CC2)c1OC | 1 | 16 | 0 | -7 | 8 | . | .
Cc1ccc(C(=O)N(C)CC(=O)Nc2ccc(Cl)c(C(F)(F)F)c2)cc1S(=O)(=O)N1CCCCC1 | -32 | 5 | 46 | 8 | 1 | . | .
CCCOc1ccc(C(=O)CCNC(Cc2c[nH]c3ccccc23)C(=O)O)cc1 (centres undefined) | 9 | -1 | 87* | -17 | 15 | 21 | .
CCN(Cc1ccccc1)C(=O)CN1C(=O)NC2(CC(C)CC(C)(C)C2)C1=O (centres undefined) | 13 | -2 | 22 | 1 | 2 | . | .
COc1cccc(-c2ccc3ncnc(NCc4cc(C)cs4)c3c2)c1 | -11 | 7 | 48 | 2 | 7 | . | .
CCOC(=O)C1=C(C)N=c2s/c(=C/c3cccc([N+](=O)[O-])c3O)c(=O)n2C1c1cc(OC)c(OC)c(OC)c1 (centres undefined) | 10 | 20 | 52* | -3 | 4 | 9 | .
S=C(Nc1ccccc1Cl)NC1CCN(Cc2ccccc2)CC1 | -6 | 0 | 12 | 7 | 12 | . | .
CCC(C)[C@H](NC(=O)N1CC(=O)Nc2ccccc21)C(=O)N[C@H](C(=O)O)c1ccccc1 (some centres undefined) | 4 | 1 | 17 | -14 | 6 | . | .
O=C(CCC1CCCCC1)NCCN1C2=NC[C@@H](Cc3ccccc3)N2C[C@H]1Cc1ccc(O)cc1 | -4 | 45 | 67* | -5 | -2 | 54* | 63*
CCn1nc(C(=O)Nc2cc(Cl)ccc2-n2cncn2)c2ccccc2c1=O | -5 | 3 | -6 | 5 | 0 | . | .
O=C(c1cccnc1)N1CCC(Oc2ccc(C(=O)N3CCCCO3)cc2)CC1 | -4 | . | -43 | 3 | 8 | . | .
CCCNC(=O)C(=O)Nc1ccc2c(c1)N(S(=O)(=O)c1cccs1)CCC2 | -25 | -17 | 50* | 8 | 45 | 69* | 60*
COc1cc(CNCCc2ccc(S(N)(=O)=O)cc2)ccc1OCc1ccc(Cl)cc1 | -35 | 3 | 54* | 23 | 17 | 40* | 69*
O=C1N/C(=N\N=C\c2cccs2)SC1Cc1cccc(Cl)c1Cl (centres undefined) | -64 | -3 | 83* | 4 | 39 | 62* | 58*
Cc1cc(C(=O)COC(=O)c2ccc(O)cc2)c(C)n1-c1ccccc1F | -114 | -19 | 57* | -2 | -37 | 64* | 138*
CCCCCc1cc(=O)oc2c(C(CCN3CCCC(C)C3)c3ccc4c(c3)OCO4)c(OC)cc(OC)c12 (centres undefined) | 6 | 8 | 79* | 67 | 4 | 38 | 66*
SMILES | 697 NFkB inh | Gli-Sufu antag | Mdm2-MdmX inh | Beta apoptosis | Jurkat NFkB inh | Mdm2-MdmX conf | FLuc counter
C/C=C/c1cc(CN2CCN(c3ccc(OC)cc3)CC2)c(O)c(OC)c1 | -5 | 21 | 17 | 4 | 6 | . | .
O=c1[nH]c2cc3c(cc2cc1C(c1nnnn1Cc1ccccc1)N1CCCc2ccccc21)OCO3 (centres undefined) | -6 | 1 | 100* | . | -15 | 10 | .
CCN(CC)c1ccc(C(=O)Nc2ccccc2)cc1[N+](=O)[O-] | -15 | -74 | -26 | -4 | -72 | . | .
Cc1c(Cl)cccc1NC(=O)CSc1nc(=O)n(CCCN2CCOCC2)c2c1CCC2 | 5 | 7 | -7 | 0 | 3 | . | .
CCN(CC)Cc1ccc(NC(=O)c2sc3cc(Cl)ccc3c2Cl)cc1 | -26 | 3 | 55* | 1 | 16 | 21 | .
Cc1ccc(NC(=O)c2cnn(-c3ccccc3)c2C)c(C)c1 | -111 | -69 | -40 | 6 | -82 | . | .
Clc1ccc(C2=Nn3c(nnc3-c3n[nH]c4c3CCC4)SC2)cc1Cl | 21 | 17 | 89* | -32 | 20 | 69* | 34
N/C(=N\OC(=O)c1cccc(Br)c1)c1ccc(Br)cc1 | -36 | -12 | -37 | 0 | -40 | . | .
Nc1ccc(OCc2ccccc2)cc1 | -27 | -26 | -9 | -3 | -38 | . | .
Cc1ccc(S(=O)(=O)NCCC(=O)Nc2nccs2)cc1 | 20 | 10 | 9 | -5 | 4 | . | .
Oc1ccc(Cl)cc1CNc1cccc2cccnc12 | -31 | 1 | 50 | 65 | -4 | . | .
CCc1nnc(NC(=O)C2CCN(c3ncnc4sc(C)c(C)c34)CC2)s1 | -2 | 1 | 53* | -11 | 6 | 53* | 81*
CCOc1ccc(C2C=C(c3ccc(C)cc3)Nc3nnnn32)cc1 (centres undefined) | 2 | -1 | 50* | 0 | -16 | 12 | .
CCOc1cc(C(=O)NN2CCOCC2)cc(OCC)c1OCC | 1 | -4 | 4 | -2 | 4 | . | .
Cc1nnc(NC(=O)C2CC(=O)N(c3ccccc3)C2)s1 (centres undefined) | -11 | -6 | -7 | -10 | -15 | . | .
COc1ccc(-n2nnnc2CNC(=O)C(=O)c2c[nH]c3ccccc23)cc1 | 14 | 3 | -3 | . | 11 | . | .
CCNC(=S)N(Cc1cccs1)Cc1cc2cc(OCC)ccc2[nH]c1=O | -2 | 14 | 25 | -8 | 2 | . | .
CC(=O)c1ccc(N2CCN(C(=O)CCS(=O)(=O)c3ccc4c(c3)CCN4C(C)=O)CC2)cc1 | 6 | 16 | 8 | 6 | 3 | . | .
COc1cc(-c2cc(C(=O)Nc3ccccc3N3CCOCC3)c3ccccc3n2)cc(OC)c1OC | 12 | 17 | 46 | 14 | -12 | . | .
